Many of the other results were omitted from the sample, so hits are more common in it than they were.
GIRK2 act = GIRK2 channel activators by thallium flux; 34,000 tested, under 10 active; HEK293 GIRK2/NPY4 cells, thallium flux fluorescence; P48051; activation (% efficacy), % for hits at 37.5 µM;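 active means primary screen hit, no activity in plain HEK293 cells, and in GIRK2-only cells above 5% efficacy rising with concentration; inactive means the rest, including fluorescent compounds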;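 further: efficacy is normalized control-subtracted fluorescence 15 s after thallium addition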
Target sequence (P48051 whole entry, looked up): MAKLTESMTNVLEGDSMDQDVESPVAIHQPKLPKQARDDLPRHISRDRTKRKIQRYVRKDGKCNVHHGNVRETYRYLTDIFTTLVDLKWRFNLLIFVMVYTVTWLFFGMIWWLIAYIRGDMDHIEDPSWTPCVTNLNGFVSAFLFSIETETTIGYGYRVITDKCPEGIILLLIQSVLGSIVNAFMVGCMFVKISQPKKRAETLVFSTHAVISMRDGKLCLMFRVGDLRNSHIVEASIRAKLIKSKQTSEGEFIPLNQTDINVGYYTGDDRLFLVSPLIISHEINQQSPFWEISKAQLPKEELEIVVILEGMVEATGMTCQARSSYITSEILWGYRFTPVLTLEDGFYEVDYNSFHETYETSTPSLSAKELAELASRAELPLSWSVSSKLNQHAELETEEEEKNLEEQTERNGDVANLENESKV
GluA2 TARP mod = modulators of AMPA receptor GluA2-stargazin complexes; HEK293 GluA2+stargazin, membrane potential dye (FDSS), glutamate EC50; hits were called plate by plate, in both directions; calls only at 30 µM; AID 1259245; 40,000 compounds, 3.5% hits; O88602+P19491;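 active means any of four per-well response measures lying three or more SD from its plate-wide compound average, in either direction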
* marks the source's active call; other numbers are inactive results; i = inactive; x = no result shown; + = active, no number; ! = repeats disagree.

SMILES | GIRK2 act | GluA2 TARP mod
CCOC(=O)c1ccccc1NC(=O)Cn1cc(-c2ccccc2)c2ncn(CCOC)c(=O)c21 | i | +
COC(=O)COc1ccc2c(c1)O/C(=C\c1cccs1)C2=O | x | +
COc1cc(C2NC(=O)NC(O)(C(F)(F)F)C2C(C)=O)ccc1OCc1ccccc1 (stereo not drawn) | x | +
O=S(=O)(NCCC(O)c1cccs1)c1cccc(C(F)(F)F)c1 (stereo not drawn) | i | i
COc1ccc(S(=O)(=O)N2CCCc3cc(NS(=O)(=O)c4ccc(F)c(C)c4)ccc32)cc1 | x | i
O=C(NCC1CCN(Cc2ccccc2)CC1)C(=O)Nc1ccc2c(c1)OCO2 | i | +
Cn1c(=O)[nH]c(=O)c2c1nc(N1CCOCC1)n2CCCn1c(N2CCOCC2)nc2c1c(=O)[nH]c(=O)n2C | x | i
COc1ccccc1-c1nnc(NC(=O)c2ccc(C(C)=O)cc2)o1 | x | i
O=C(CSc1nc(=O)n(CC2CCCO2)c2c1CCC2)NCCc1ccccc1 (stereo not drawn) | i | i
O=C(Nc1c2c(nn1-c1ccccc1)CS(=O)(=O)C2)C(=O)N1CCCC1 | i | +
CC(C(=O)Nc1nc2ccccc2s1)N1C(=O)c2ccccc2S1(=O)=O (stereo not drawn) | x | +
COc1cn(CC(=O)Nc2ccc(OC(F)(F)F)cc2)c(CSc2nc(C)cc(C)n2)cc1=O | i | i
CCNC(=O)N1CCN(Cc2nc(-c3ccccc3)cs2)CC1 | i | i
CCC(=O)Nn1cnc2c(cnn2C(C)(C)C)c1=O | x | i
COCCn1c(N)c(S(=O)(=O)c2ccc(Cl)cc2)c2nc3ccccc3nc21 | i | i
O=C(NCC1CCN(C(=O)COc2ccccc2)CC1)Nc1cccc(C(F)(F)F)c1 | i | +
Cc1c(C)n2c3c(=O)n(C)c(=O)n(C)c3nc2n1CC(O)CO (stereo not drawn) | i | +
CCn1ncc(/C=c2/sc3n(c2=O)C(c2ccccc2)C(C(=O)Nc2ccccc2C)=C(C)N=3)c1C (stereo not drawn) | i | i
CCn1nnc2c(N3CCN(C(=O)C4CC(=O)N(c5ccc(F)cc5)C4)CC3)ncnc21 (stereo not drawn) | i | i
CN(C)CCCN(C(=O)c1ccno1)c1nc2ccc(Cl)cc2s1 | i | x
O=[N+]([O-])c1ccc(NS(=O)(=O)c2ccc3ccccc3c2)cc1 | x | +
COc1ccc(N2CCN(C(=O)c3ccc(S(=O)(=O)N4CCCC4)cc3)CC2)nn1 | i | x
O=C(Nc1ccc2c(c1)N(C(=O)c1cccs1)CC2)c1ccc(Br)o1 | i | x
C#CCn1c(=NC(=O)C2CCN(S(C)(=O)=O)CC2)sc2cc(SC)ccc21 | i | i
CCCCOc1ccc(NC(=O)NCCC(O)c2ccco2)cc1 (stereo not drawn) | i | i
SMILES | GIRK2 act | GluA2 TARP mod
CCn1nc(C(=O)Nc2nc3c(C(C)C)cccc3s2)cc1C | i | x
COCCn1nc(-c2ccc3c(c2)OCO3)ccc1=O | i | +
O=C1CC(c2nc3ccccc3n2Cc2ccc(F)cc2)CN1Cc1ccccc1 (stereo not drawn) | x | +
COc1cc(NC(=O)CCc2csc(NC(=O)c3ccco3)n2)cc(OC)c1OC | i | i
CC(=O)CC1(O)C(=O)N(CCCOc2ccccc2C)c2ccccc21 (stereo not drawn) | i | i
COc1ccc(S(=O)(=O)N2CCC(C(=O)Nc3nc(-c4ccc(C)cc4C)cs3)CC2)cc1 | i | i
O=C(NCCc1ccsc1)C1(c2ccc(Cl)cc2)CCCC1 | i | +
O=C(NCC1CCN(C(=O)COc2ccccc2)CC1)Nc1ccccc1F | i | i
O=C(NC1CCCCCC1)c1n[nH]c2ccccc12 | x | i
COC(=O)c1sc2cccc(F)c2c1S(=O)(=O)NCc1ccccc1OC | x | i
COC(=O)c1ccccc1NC1=C/C(=N/S(=O)(=O)c2ccc(F)cc2)c2ccccc2C1=O | x | +
CC(=O)c1cccc(NC(=O)CSc2nc(=O)n(N3CCN(C)CC3)c3c2CCCC3)c1 | i | i
Cc1ccnc(OCC(=O)Nc2cc(C)on2)n1 | i | x
CCCN1C(=O)CCc2cc(NC(=O)COc3ccc(Cl)cc3Cl)ccc21 | i | i
Cn1cc(C(=O)N2CCCCCC2)cc(NC(=O)c2ccccc2Cl)c1=O | x | +
CC(C)(C)NC(=O)N1CCC(CNC(=O)c2cc(-c3ccccc3)on2)CC1 | i | i
O=C(Nc1cccc(C(F)(F)F)c1)C1CCCN(C(=O)Nc2cccs2)C1 (stereo not drawn) | i | +
COC(=O)c1c(NC(=O)Cc2ccc(F)cc2)sc2c1CCN(C(C)C)C2 | i | +
CCOC(=O)c1ccc2nc(C)cc(Nc3cccc([N+](=O)[O-])c3)c2c1 | x | +
COc1ccc(CNC(=O)C(=O)NCC2CCN(Cc3ccco3)CC2)cc1 | i | +
CCOc1ccccc1NC(=O)C(=O)NCC1CCN(c2ncccn2)CC1 | i | i
CCOCC(=O)NCC1CCN(C(=O)Nc2ccccc2OC)CC1 | i | i
COc1ccc(NC(=O)C(C)Sc2nnnn2-c2ccccc2)cc1 (stereo not drawn) | x | i
O=C(Nc1c2c(nn1-c1ccccc1)CS(=O)(=O)C2)C(=O)N1CCCCC1 | i | i
O=S(=O)(CCc1ccccc1)NCC(c1cccs1)N1CCOCC1 (stereo not drawn) | x | i
SMILES | GIRK2 act | GluA2 TARP mod
COC(=O)c1scc(-c2ccccc2)c1S(=O)(=O)N1CCN(Cc2ccccc2)CC1 | x | +
COc1cccc(C(CNC(=O)C2CCN(S(C)(=O)=O)CC2)N2CCOCC2)c1 (stereo not drawn) | i | i
CC(Oc1ccccc1F)C(=O)NCCCn1nc(-c2ccccc2)ccc1=O (stereo not drawn) | i | i
COc1cccc(-c2nnc3ccc(OCCNC(=O)NC4CCCCC4)nn23)c1 | i | +
O=C(Cc1cccc2ccccc12)NCC1CCN(C(=O)COc2ccccc2)CC1 | i | +
C=CCN1CC(c2nc3ccccc3n2Cc2ccc(Cl)cc2)CC1=O (stereo not drawn) | x | +
Cc1ccc2c(CC(=O)Nc3nccs3)cc(=O)oc2c1 | x | i
COc1ccc(OCC(=O)Nc2cc(C3CC3)nn2-c2nc(C(C)C)cc(=O)[nH]2)cc1 | i | i
COCC(=O)N1CCCc2ccc(NC(=O)Cc3ccccc3Cl)cc21 | i | i
COc1ccc(C)cc1N1CCn2c1nc1c2c(=O)n(Cc2ccccc2C)c(=O)n1C | x | i
COc1ccc(/C=C2\Oc3c(cc4c(c3C)OCN(Cc3ccco3)C4)C2=O)cc1OC | i | +
CN1CCN(NC(=O)C(=O)Nc2ccc(F)c(Cl)c2)CC1 | i | i
CC(C)S(=O)(=O)c1ccc(CC(=O)Nc2cc(-c3cccs3)nn2CCO)cc1 | i | i
CCOc1ccc(/C=C/C(=O)Nc2ccccc2Cl)cc1 | x | i
COc1ccc(CCNC(=O)CC2CCCCN2S(=O)(=O)c2ccc(C)cc2)cc1OC (stereo not drawn) | x | i
O=c1nc(SCc2cccc([N+](=O)[O-])c2)c2c(n1CC1CCCO1)CCC2 (stereo not drawn) | i | i
COCCCNC(=O)C(=O)Nc1c2c(nn1-c1ccc(Cl)cc1)CS(=O)(=O)C2 | x | i
COc1ccc(S(=O)(=O)Nc2nc(CCC(=O)Nc3nnc(C)s3)cs2)cc1 | i | +
CN(C)CCNC(=O)C(=O)Nc1cccc(N2CCCC2=O)c1 | i | i
